From article PMC7819943, “Rice protein-binding microarrays: a tool to detect cis-acting elements near promoter regions in rice”
Whole data set: some 39,000 sequences, median “fluorescence intensity (a.u.)” near 4,300, cut for the highest 2% near 39,000. Many of the other results were omitted from the sample, so the highest values are more common in it than they were.

Target: T1, OsSMF1 (Oryza sativa, UniProt Q6ZLB0 1-436)
T1 sequence: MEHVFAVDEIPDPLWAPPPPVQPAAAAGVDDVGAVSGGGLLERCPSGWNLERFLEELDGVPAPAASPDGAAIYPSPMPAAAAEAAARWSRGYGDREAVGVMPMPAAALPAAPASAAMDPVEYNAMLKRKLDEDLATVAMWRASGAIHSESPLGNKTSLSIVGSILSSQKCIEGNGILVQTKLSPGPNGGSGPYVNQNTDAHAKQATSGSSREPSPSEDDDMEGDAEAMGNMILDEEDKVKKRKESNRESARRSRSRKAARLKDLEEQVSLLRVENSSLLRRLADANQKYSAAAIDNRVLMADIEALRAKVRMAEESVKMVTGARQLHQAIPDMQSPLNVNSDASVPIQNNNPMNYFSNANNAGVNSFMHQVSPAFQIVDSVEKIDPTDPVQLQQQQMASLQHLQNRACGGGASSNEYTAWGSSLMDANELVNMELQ
Assay: protein-binding microarray (RPBM); PBS, 2% BSA, 51.3 ng/ul salmon testes DNA, 50 uM zinc acetate, 200 nM TF, 25 C, 1 h; high values mean tight binding
Details: protein: recombinant; tags: N-terminal polyhistidine and DsRed monomer fusion (pET32a); chain copies: 2; label: CyDye5-dUTP incorporated in the synthesized complementary strand; 3' TTTTT single-stranded linker to array surface; dsDNA, one strand shown
In short: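 Binding signal here means per-feature fluorescence intensity in arbitrary units. The values were read on an Axon 4000B scanner after a custom Agilent array, double-stranded by primer extension with Cy5-dUTP, was incubated with 200 nM protein at 25 °C for 1 h in PBS with 2% BSA, salmon testes DNA and 50 µM zinc acetate, then washed. The proteins were transcription factors with an N-terminal polyhistidine tag and DsRed, expressed in E. coli BL21-CodonPlus and purified on Ni–NTA.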

Sequence | binding signal
TTCTTATTGTCTTAGCTACAAACGATCCATACAAACATTGCGGAGTCACCTAGTGCAG | 4240 fluorescence intensity (a.u.)
AACCAGCCACGTAGGCGCCACGTCAGCCAAAACTGCTATCCGGAGTCACCTAGTGCAG | 35900 fluorescence intensity (a.u.)
CAAACTTCTAACCTTTTCATCACATCAAAACTTTTCTATACGGAGTCACCTAGTGCAG | 63600 fluorescence intensity (a.u.)
GTCCGTCGCGCGTCACCGCGTGCCTCGCCACGCCCACGCCCGGAGTCACCTAGTGCAG | 5090 fluorescence intensity (a.u.)
GTTTTATGGTTGGAGGTCATGAATCATACTCGTGTCATAGCGGAGTCACCTAGTGCAG | 7410 fluorescence intensity (a.u.)
CGAGGTGAGGCGGAGGGGAGGCAGAGGGGTAGAGGAGGGTCGGAGTCACCTAGTGCAG | 5260 fluorescence intensity (a.u.)
TACTATAGACTAGCAAATGCCAAATGACAAATTGCCAAGTCGGAGTCACCTAGTGCAG | 15800 fluorescence intensity (a.u.)
GTCCCGCGCATTGGCGACGCGCGACCGGCACGGTCCCGCACGGAGTCACCTAGTGCAG | 13500 fluorescence intensity (a.u.)
CCTATTCCTTGTCACTATGACACCGTCATATATCTATGCACGGAGTCACCTAGTGCAG | 3420 fluorescence intensity (a.u.)
TCCGTGACACCGTGACAGCGTGGACGTTCATAACCTTCCACGGAGTCACCTAGTGCAG | 9010 fluorescence intensity (a.u.)
GAATCTACTGGGCATTTCGTCAAACAGCTCATCTGCGCCCCGGAGTCACCTAGTGCAG | 3590 fluorescence intensity (a.u.)
CAACAGCAGCAGCTACAACGCGGCATCCATGGCCGCCGCGCGGAGTCACCTAGTGCAG | 53300 fluorescence intensity (a.u.)
TGGTTGTATTAGGTTAATAAGCCACGTCAGTGAAAAGCACCGGAGTCACCTAGTGCAG | 16100 fluorescence intensity (a.u.)
AAAGGATGATATTTATTCGATCCTTGTTCGAATGTAGACTCGGAGTCACCTAGTGCAG | 55700 fluorescence intensity (a.u.)
TACACACCATAATTGAAGTATTGAGTCACACATAATTGAACGGAGTCACCTAGTGCAG | 3220 fluorescence intensity (a.u.)
ACTACACCGTCGCAGCGCACCCACGTGACACGCAGCCACACGGAGTCACCTAGTGCAG | 4730 fluorescence intensity (a.u.)
GATTCGAGATTCAGGTAGGTTGTATAGTTCACGGGAGCAACGGAGTCACCTAGTGCAG | 64500 fluorescence intensity (a.u.)
CGCCGCTGCCGCCAAACCGTCGGTGGAGAAGGCCTACCGGCGGAGTCACCTAGTGCAG | 59200 fluorescence intensity (a.u.)
TGTCAAATCATGACGCAATTAGGCTCAGAAGATTCGTCTCCGGAGTCACCTAGTGCAG | 4030 fluorescence intensity (a.u.)
CTGCACGTTACTCACGTGGCATCTCCAACTCTACCGCCAACGGAGTCACCTAGTGCAG | 7570 fluorescence intensity (a.u.)
CAAACCCTAGCTCATATGGTTGTAGTCTTAGCTACTATCACGGAGTCACCTAGTGCAG | 50500 fluorescence intensity (a.u.)

Sequence | binding signal
TGTGGAGTCCACGTGGGACTTAGCCGCCACATCAATAAAACGGAGTCACCTAGTGCAG | 9160 fluorescence intensity (a.u.)
CACCCGACTCAGATACCCGAATCCACGTCAGCCCAGAGCCCGGAGTCACCTAGTGCAG | 14300 fluorescence intensity (a.u.)
GAAAGTGGACGCGCGCGGTCTGGCGTCACCTGGGCCGAAACGGAGTCACCTAGTGCAG | 3320 fluorescence intensity (a.u.)
TCTCTCTCTCTCTCGCCATCGTCACTGCGGCTGCTGCTGCCGGAGTCACCTAGTGCAG | 3810 fluorescence intensity (a.u.)
TTGCAAACACAGGAATTACCGTTTGATTGAACCACAGGAACGGAGTCACCTAGTGCAG | 12300 fluorescence intensity (a.u.)
ATATTCATATGACATGACACGTAAATGTCACGTAGGATATCGGAGTCACCTAGTGCAG | 3700 fluorescence intensity (a.u.)
CTCTCTCTCGGCTTCCACTCCCGTCTCCTCGTCTCCTCGCCGGAGTCACCTAGTGCAG | 4090 fluorescence intensity (a.u.)
CGGCCCACCCACCAACCACCACCACCACCACCACACCCGCCGGAGTCACCTAGTGCAG | 3740 fluorescence intensity (a.u.)
GCGCCACCTATAAAACGCCCGCGCGCCCCGCGCCGCCTCCCGGAGTCACCTAGTGCAG | 40300 fluorescence intensity (a.u.)
AATTTAACTCTTTCCCGCGTGGATGGCCGCATATATATGCCGGAGTCACCTAGTGCAG | 3460 fluorescence intensity (a.u.)
CATCTATCATATAACAACAACACAATGACACAACACTGGACGGAGTCACCTAGTGCAG | 4510 fluorescence intensity (a.u.)
ATGCCATTGATTCAATAGTGAATCATCGTTCTTTCTGGATCGGAGTCACCTAGTGCAG | 3550 fluorescence intensity (a.u.)
TGCGCCGCCGCCGCCGCCGCCGCTGCGGCGTGCATCCGCCCGGAGTCACCTAGTGCAG | 37400 fluorescence intensity (a.u.)
CCTCAGGCCGCCTCTCGTGCTGTACACGTAGGATAGCTACCGGAGTCACCTAGTGCAG | 46200 fluorescence intensity (a.u.)
CGTCGCCTCGCCTCGTCACGGCCGCCTCCGCCATCGCCTCCGGAGTCACCTAGTGCAG | 6060 fluorescence intensity (a.u.)
CGCGTCCGCAGTGTCCCACTCCCGCCACTCCTTCCACCCCCGGAGTCACCTAGTGCAG | 3780 fluorescence intensity (a.u.)
CCTTCTTAACAGTCTGTGAAGCTCTGCCATCTCACCGTCTCGGAGTCACCTAGTGCAG | 3820 fluorescence intensity (a.u.)
CCAGGTCACATTCACATCTCTCTTTACCAAAGCTAAGCCACGGAGTCACCTAGTGCAG | 48100 fluorescence intensity (a.u.)
CATGTTTGTGAAGTGACGTATTACATATTGATCTATTTGACGGAGTCACCTAGTGCAG | 8700 fluorescence intensity (a.u.)
GTTTGGAATTTTGGATAGAAATTCCGGGCGTGACACATCGCGGAGTCACCTAGTGCAG | 5880 fluorescence intensity (a.u.)
CTACTATACCTCCGTGCGTACCACATACTGTATGTAGACTCGGAGTCACCTAGTGCAG | 4130 fluorescence intensity (a.u.)
